What is called inhibition is the drop in the measured response relative to a control, in per cent.

In assay [1] the target is 5'-AMP-activated protein kinase catalytic subunit alpha-2 (Homo sapiens) (UniProt P54646). Particulars: at 1 µM.
In assay [2] the target is T1, NUAK family SNF1-like kinase 1 (Homo sapiens) (UniProt O60285).
T1 sequence (whole entry): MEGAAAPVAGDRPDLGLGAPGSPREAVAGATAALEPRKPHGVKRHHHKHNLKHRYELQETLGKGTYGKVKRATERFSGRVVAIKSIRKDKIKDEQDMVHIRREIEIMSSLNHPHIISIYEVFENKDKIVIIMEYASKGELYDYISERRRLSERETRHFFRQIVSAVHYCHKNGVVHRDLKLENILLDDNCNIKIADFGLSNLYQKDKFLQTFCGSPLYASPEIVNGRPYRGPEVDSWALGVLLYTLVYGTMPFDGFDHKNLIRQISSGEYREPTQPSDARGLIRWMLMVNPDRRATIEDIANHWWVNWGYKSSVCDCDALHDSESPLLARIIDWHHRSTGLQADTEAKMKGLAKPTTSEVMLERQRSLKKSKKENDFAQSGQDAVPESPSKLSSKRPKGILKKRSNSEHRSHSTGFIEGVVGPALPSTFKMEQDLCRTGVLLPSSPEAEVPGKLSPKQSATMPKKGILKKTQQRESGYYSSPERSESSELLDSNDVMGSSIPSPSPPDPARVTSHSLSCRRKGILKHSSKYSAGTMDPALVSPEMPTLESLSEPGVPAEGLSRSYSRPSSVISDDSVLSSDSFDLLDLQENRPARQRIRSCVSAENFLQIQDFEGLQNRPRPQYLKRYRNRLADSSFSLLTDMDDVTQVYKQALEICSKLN
Particulars: at 0.1 µM.

Assay [3] concerns the target T1, NUAK family SNF1-like kinase 1 (Homo sapiens). Particulars: at 1 µM.
The target in assay [4] is T2, Serine/threonine-protein kinase BRSK1 (Homo sapiens) (UniProt Q8TDC3).
T2 sequence (whole entry): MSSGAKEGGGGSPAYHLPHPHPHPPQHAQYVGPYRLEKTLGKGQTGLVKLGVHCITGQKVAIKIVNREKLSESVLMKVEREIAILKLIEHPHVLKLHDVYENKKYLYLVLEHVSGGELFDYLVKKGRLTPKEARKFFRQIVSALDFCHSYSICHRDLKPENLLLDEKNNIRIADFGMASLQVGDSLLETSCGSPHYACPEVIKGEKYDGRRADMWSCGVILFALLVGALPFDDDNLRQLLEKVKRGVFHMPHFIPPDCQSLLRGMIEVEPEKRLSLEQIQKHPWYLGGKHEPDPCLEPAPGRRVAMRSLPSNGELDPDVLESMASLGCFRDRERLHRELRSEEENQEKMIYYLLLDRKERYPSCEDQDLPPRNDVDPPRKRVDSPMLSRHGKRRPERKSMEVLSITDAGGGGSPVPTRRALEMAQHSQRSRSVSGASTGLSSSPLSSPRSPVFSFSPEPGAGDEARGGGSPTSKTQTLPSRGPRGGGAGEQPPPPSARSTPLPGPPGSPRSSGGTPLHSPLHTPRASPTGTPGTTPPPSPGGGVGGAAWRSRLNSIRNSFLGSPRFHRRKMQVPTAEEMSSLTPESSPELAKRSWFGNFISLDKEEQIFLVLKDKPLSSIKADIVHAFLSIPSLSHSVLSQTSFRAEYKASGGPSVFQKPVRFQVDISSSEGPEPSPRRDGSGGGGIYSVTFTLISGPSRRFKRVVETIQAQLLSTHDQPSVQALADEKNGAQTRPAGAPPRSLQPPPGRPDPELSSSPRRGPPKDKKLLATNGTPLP
Particulars: at 0.1 µM.

Assay [5] concerns the target T2, Serine/threonine-protein kinase BRSK1 (Homo sapiens). Particulars: at 1 µM.
In assay [6] the target is T3, Serine/threonine-protein kinase BRSK2 (Homo sapiens) (UniProt Q8IWQ3).
T3 sequence (whole entry): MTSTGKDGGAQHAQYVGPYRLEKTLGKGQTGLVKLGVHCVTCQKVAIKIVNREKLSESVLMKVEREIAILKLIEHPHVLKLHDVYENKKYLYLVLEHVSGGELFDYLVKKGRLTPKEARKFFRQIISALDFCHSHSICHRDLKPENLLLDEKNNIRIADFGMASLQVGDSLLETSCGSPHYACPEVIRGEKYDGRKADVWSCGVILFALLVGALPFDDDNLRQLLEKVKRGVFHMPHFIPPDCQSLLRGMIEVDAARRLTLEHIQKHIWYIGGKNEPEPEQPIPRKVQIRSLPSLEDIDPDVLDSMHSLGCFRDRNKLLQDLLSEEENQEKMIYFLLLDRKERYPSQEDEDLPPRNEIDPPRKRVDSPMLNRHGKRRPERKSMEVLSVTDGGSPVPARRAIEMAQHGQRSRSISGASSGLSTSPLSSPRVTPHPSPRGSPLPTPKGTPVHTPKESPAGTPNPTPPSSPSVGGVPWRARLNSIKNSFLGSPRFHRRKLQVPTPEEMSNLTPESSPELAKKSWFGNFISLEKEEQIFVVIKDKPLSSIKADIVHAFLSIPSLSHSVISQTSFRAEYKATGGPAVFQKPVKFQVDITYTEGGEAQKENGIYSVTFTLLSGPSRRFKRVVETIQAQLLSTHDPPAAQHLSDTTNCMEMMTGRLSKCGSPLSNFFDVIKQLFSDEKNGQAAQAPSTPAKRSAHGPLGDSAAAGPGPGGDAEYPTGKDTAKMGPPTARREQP
Particulars: at 0.1 µM.

In assay [7] the target is T3, Serine/threonine-protein kinase BRSK2 (Homo sapiens). Particulars: at 1 µM.
Assay [8] addresses Calcium/calmodulin-dependent protein kinase type 1D (Homo sapiens) (UniProt Q8IU85). Particulars: at 0.1 µM.
Assay [9] shares this target. Particulars: at 1 µM.
Assay [10] concerns the target Calcium/calmodulin-dependent protein kinase type II subunit alpha (Homo sapiens) (UniProt Q9UQM7). Particulars: at 0.1 µM.
For assay [11] the target is unchanged. Particulars: at 1 µM.
Assay [12] addresses Calcium/calmodulin-dependent protein kinase type II subunit delta (Homo sapiens) (UniProt Q13557). Particulars: at 0.1 µM.
Assay [13] shares this target. Particulars: at 1 µM.
Assay [14] has as its target T4, Calcium/calmodulin-dependent protein kinase type IV (Homo sapiens) (UniProt Q16566).
T4 sequence (whole entry): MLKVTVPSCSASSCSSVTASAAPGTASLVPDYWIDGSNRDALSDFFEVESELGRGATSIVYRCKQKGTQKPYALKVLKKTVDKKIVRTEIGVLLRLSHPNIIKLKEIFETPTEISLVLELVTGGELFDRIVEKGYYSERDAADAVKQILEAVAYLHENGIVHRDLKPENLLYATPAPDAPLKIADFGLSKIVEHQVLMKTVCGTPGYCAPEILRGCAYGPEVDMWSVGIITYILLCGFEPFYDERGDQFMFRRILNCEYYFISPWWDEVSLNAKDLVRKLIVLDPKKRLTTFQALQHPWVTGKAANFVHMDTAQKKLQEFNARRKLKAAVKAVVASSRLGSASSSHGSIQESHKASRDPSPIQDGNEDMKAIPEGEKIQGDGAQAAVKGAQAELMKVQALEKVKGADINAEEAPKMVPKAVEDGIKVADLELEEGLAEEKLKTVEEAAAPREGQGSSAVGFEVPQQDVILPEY
Particulars: at 0.1 µM.

Assay [15] deals with T4, Calcium/calmodulin-dependent protein kinase type IV (Homo sapiens). Particulars: at 1 µM.
In assay [16] the target is T5, Serine/threonine-protein kinase Chk1 (Homo sapiens) (UniProt O14757).
T5 sequence (whole entry): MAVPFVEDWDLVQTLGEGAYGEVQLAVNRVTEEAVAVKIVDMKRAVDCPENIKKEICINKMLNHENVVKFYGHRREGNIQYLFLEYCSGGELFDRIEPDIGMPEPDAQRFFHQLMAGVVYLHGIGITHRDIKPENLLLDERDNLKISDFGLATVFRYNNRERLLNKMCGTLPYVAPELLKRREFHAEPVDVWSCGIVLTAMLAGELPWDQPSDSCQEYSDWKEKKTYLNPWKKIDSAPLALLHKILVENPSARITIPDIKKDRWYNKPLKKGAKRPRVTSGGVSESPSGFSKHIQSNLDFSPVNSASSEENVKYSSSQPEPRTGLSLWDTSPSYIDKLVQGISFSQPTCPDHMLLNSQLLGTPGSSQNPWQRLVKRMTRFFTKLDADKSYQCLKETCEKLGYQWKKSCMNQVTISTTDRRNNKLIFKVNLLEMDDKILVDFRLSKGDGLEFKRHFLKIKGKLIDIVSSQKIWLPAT
Particulars: at 0.1 µM.

Assay [17] concerns the target T5, Serine/threonine-protein kinase Chk1 (Homo sapiens). Particulars: at 1 µM.
In assay [18] the target is Serine/threonine-protein kinase Chk2 (Homo sapiens) (UniProt O96017). Particulars: at 0.1 µM.
Assay [19] has the same target. Particulars: at 1 µM.
Assay [20] has as its target Death-associated protein kinase 1 (Homo sapiens) (UniProt P53355). Particulars: at 0.1 µM.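 Also: reported figure is the mean inhibition of DAPK1.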

The structures appear in SMILES notation.

Death-associated protein kinase 1 (Homo sapiens), sequence (P53355 whole entry, looked up): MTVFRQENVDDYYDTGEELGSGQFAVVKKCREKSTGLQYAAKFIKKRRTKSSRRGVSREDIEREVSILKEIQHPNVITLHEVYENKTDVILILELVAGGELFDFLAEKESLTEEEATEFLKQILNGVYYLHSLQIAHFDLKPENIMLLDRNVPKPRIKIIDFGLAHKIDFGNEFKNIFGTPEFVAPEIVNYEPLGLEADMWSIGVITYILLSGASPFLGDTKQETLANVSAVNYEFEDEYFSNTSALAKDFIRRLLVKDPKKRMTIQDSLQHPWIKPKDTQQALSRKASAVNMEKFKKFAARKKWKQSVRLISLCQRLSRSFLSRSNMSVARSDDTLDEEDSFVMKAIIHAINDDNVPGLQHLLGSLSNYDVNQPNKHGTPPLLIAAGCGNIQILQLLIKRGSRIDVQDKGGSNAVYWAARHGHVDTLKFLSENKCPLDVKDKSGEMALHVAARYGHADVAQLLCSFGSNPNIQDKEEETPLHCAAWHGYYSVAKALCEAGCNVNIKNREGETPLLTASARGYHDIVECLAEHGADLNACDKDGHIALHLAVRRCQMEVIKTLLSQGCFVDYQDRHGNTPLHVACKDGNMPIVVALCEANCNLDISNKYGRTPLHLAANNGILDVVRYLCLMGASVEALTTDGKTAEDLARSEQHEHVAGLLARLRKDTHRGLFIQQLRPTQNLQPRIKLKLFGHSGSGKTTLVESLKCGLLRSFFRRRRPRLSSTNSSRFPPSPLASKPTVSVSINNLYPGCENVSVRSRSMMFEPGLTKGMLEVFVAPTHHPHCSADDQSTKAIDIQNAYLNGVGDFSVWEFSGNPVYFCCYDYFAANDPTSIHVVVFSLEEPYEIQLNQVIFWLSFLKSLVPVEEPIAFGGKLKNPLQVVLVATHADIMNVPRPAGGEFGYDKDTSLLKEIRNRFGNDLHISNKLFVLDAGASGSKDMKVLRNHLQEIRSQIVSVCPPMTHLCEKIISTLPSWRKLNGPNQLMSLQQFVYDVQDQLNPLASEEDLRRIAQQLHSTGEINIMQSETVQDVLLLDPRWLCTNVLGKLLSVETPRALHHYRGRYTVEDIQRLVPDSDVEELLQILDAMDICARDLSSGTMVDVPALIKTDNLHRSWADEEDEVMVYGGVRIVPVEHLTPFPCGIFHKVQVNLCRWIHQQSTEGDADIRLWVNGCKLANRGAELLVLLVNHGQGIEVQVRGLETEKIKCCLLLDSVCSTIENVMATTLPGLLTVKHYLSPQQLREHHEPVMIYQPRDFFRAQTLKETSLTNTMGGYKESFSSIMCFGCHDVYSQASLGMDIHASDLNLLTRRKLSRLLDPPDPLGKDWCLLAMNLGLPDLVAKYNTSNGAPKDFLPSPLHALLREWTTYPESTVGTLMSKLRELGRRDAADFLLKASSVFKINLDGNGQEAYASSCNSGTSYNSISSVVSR
Calcium/calmodulin-dependent protein kinase type II subunit alpha (Homo sapiens), sequence (Q9UQM7 whole entry): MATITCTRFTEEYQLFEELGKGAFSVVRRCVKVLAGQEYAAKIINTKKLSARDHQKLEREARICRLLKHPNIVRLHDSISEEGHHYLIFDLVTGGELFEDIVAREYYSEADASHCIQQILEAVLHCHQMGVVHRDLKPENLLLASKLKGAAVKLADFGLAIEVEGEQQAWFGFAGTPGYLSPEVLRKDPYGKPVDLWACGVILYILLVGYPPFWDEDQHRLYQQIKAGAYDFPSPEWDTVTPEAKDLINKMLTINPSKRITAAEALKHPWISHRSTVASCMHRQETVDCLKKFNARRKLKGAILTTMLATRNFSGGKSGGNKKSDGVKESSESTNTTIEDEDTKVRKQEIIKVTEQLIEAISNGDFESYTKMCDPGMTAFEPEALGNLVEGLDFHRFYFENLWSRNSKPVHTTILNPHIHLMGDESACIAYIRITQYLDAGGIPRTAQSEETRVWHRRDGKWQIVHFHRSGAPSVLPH
5'-AMP-activated protein kinase catalytic subunit alpha-2 (Homo sapiens), sequence (P54646 whole entry, looked up): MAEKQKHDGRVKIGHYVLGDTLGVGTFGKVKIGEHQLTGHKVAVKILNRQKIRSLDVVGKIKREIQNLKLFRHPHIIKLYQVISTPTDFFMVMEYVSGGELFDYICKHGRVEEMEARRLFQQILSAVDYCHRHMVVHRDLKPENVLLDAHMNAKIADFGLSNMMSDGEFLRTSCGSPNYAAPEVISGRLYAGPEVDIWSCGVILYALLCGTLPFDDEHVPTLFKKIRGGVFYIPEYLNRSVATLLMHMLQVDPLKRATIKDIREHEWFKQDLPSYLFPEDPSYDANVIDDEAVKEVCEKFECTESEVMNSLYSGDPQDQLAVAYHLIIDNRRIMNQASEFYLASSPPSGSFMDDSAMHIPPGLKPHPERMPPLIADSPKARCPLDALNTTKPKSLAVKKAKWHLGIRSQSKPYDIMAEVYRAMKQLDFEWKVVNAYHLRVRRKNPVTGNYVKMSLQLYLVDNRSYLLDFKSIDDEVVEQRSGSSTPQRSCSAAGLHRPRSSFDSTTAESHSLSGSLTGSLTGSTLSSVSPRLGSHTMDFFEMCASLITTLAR
Calcium/calmodulin-dependent protein kinase type II subunit delta (Homo sapiens), sequence (Q13557 whole entry): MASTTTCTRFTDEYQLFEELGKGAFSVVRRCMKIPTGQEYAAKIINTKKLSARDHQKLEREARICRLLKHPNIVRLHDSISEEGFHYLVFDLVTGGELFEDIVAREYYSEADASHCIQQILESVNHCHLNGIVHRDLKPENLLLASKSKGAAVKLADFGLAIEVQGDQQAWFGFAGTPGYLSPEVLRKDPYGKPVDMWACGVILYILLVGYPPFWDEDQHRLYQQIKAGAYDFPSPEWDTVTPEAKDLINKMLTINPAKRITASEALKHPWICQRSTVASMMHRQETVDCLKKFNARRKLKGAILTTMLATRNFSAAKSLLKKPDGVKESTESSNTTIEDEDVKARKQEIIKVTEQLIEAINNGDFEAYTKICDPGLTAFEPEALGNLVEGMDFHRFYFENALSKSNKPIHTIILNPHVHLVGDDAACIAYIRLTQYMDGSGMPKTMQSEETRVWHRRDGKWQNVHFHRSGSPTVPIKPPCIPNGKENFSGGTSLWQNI
Calcium/calmodulin-dependent protein kinase type 1D (Homo sapiens), sequence (Q8IU85 whole entry, looked up): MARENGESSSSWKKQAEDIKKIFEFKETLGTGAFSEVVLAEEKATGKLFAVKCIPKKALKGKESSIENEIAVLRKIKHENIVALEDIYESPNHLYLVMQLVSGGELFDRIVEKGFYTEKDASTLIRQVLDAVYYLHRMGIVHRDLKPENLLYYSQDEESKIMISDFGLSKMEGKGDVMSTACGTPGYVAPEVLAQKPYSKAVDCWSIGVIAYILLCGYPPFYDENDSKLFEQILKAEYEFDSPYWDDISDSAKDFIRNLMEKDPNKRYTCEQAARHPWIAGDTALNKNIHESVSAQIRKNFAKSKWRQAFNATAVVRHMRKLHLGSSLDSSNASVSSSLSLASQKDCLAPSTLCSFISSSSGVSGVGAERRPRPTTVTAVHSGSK
Serine/threonine-protein kinase Chk2 (Homo sapiens), sequence (O96017 whole entry): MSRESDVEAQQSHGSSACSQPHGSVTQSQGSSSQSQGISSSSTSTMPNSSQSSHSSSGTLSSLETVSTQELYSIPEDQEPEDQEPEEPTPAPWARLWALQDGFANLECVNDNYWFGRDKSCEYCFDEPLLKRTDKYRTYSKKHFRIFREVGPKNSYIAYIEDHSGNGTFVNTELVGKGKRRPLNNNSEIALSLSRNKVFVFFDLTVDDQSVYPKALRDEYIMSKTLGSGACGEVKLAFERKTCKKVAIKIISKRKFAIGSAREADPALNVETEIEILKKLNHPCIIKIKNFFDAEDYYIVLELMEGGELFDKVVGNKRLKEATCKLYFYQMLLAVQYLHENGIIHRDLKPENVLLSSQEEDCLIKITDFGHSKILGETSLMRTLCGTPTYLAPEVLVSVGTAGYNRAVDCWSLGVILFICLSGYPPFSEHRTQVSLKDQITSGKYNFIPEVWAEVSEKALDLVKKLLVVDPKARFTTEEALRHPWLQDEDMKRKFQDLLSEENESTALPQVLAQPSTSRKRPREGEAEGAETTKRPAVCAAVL

Regarding `O=C1Nc2ccc(I)cc2C1=Cc1cc(Br)c(O)c(Br)c1`, the inhibition in [1] was 3.18%; in assay [2], -1.04%; in assay [3] it was 3.51%; in assay [4], 3.87%; in assay [5] it was 0.15%; in [6], 0.3%. Further, the inhibition in [7] is 2.23%; in [8], 1.27%; in assay [9] it was 2.96%; in [10], 4.96%; in [11] it was 7.25%; in [12] it was 3.27%. The inhibition in assay [13] is 9.08%; in [14] it was 0.52%; in assay [15], 4.99%; in assay [16] it was 0.05%; in assay [17] it was -0.68%; in assay [18], 4.44%. In addition, the inhibition in [19] was determined as 9.44%; in assay [20], 1.46%.
Turning to `COc1cc(Nc2ncc(-c3ccccc3)o2)cc(OC)c1OC`, the inhibition in [1] was 5.35%; in assay [2], 24.4%; in assay [3], 61%; in [4] it was -0.43%; in assay [5] it was 5.91%; in assay [6], 0.44%. The inhibition was 10.5% in assay [7]; -1.93% in [8]; -0.01% in assay [9]; -3.81% in assay [10]; -0.38% in assay [11]; -2.56% in [12]. Besides, the inhibition in assay [13] was 5.55%; in [14], -4.13%; in assay [15], 0.09%; in assay [16], 1.58%; in [17] it was 5.64%; in [18] it was -3.16%. In addition, the values for the inhibition in assay [19] and in [20] were 1.28% and 1.78%, respectively.
Regarding `Fc1ccc(-c2ncn(C3CCNCC3)c2-c2ccnc(Oc3ccc(Oc4ccccc4)cc3)n2)cc1`, the inhibition in assay [1] was 3.68%; in assay [2], 0.78%; in assay [3] it was 0.71%; in assay [4] it was 3.46%; in assay [5], -0.07%; in [6], 1.27%. The inhibition in [7] was 1.66%; in [8], -0.26%; in [9], 3.87%; in [10] it was 2.01%; in assay [11] it was 9.16%; in assay [12] it was 3.93%. Further, the inhibition in assay [13] is 10.3%; in [14], -1.5%; in assay [15], 4.41%; in [16], 10.6%; in assay [17], 16.4%; in assay [18] it was 8.69%. Also, the inhibition was found to be 13.4% in [19] and 12.4% in [20].

Values taken from ChEMBL document CHEMBL1961873, “Compounds: GSK PKIS; Assays: Nanosyn kinase panel” (2012).
